For one assay, the system named is HEK293. As to the kind of experiment: Cytotoxic Profiling of Annotated Libraries Using Quantitative High-Throughput Screening (AID 1296008). Further: nearly all actives have a fitted effect of over 60% in size. Further: potency means the concentration at half of the fitted maximal effect. The settings on record: Five cell lines viability, CellTiter-Glo ATP luminescence, 48-72 h; max response: hits give low values. In short, it runs like this: (§1)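 Cytotoxicity was measured as CellTiter-Glo ATP luminescence, read after 10 min at room temperature. Compound treatment of the cells lasted 48 or 72 hr at 37 degrees Celsius in a qHTS format.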

The subject of assay [1] is HaCat. The description is as above. The conditions noted are these: Five cell lines viability, CellTiter-Glo ATP luminescence, 48-72 h; max response: hits give low values. In short, it runs like this: as §1
(In ATP-based viability assays light output follows the ATP content of the culture.)

The subject of the next assay is MCC-13. Briefly: qHTS assay to identify novel small-molecules to repurpose for Merkel cell carcinoma treatment (AID 1296009). Further: nearly all actives have a fitted effect of over 60% in size. Further: potency means the concentration at half of the fitted maximal effect. The settings on record: MCC and control cell lines, CellTiter-Glo viability, 72 h; series mostly up to 46 µM. In short, it runs like this:
(§2)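 Cell viability measured by CellTiter-Glo following 72 hr compound treatment at 37 degree celsius, with NPC and MIPE libraries tested in 8- and 11-point concentration series.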
(In general: Quantitative high-throughput screening tests each substance at several concentrations.)

The next assay deals with MCC-26. Described as above. The settings on record: MCC and control cell lines, CellTiter-Glo viability, 72 h; series mostly up to 46 µM. The gist of the method:
as §2

Another assay concerns MKL-1. The assay is described as above. The settings on record: MCC and control cell lines, CellTiter-Glo viability, 72 h; series mostly up to 46 µM. The gist of the method: as §2
In the next assay the test system is CRL-7250. As to the kind of experiment: Cytotoxic Profiling of Annotated Libraries Using Quantitative High-Throughput Screening (AID 1296008). Further: nearly all actives have a fitted effect of over 60% in size. Further: potency means the concentration at half of the fitted maximal effect. The conditions noted are these: Five cell lines viability, CellTiter-Glo ATP luminescence, 48-72 h; max response: hits give low values. The gist of the method: as §1
Assay [2] deals with NIH3T3. The assay is described as above. The settings on record: Five cell lines viability, CellTiter-Glo ATP luminescence, 48-72 h; max response: hits give low values. In short, it runs like this:
as §1

The test system of a further assay is UISO. As to the kind of experiment: qHTS assay to identify novel small-molecules to repurpose for Merkel cell carcinoma treatment (AID 1296009). Further: nearly all actives have a fitted effect of over 60% in size. Further: potency means the concentration at half of the fitted maximal effect. The settings on record: MCC and control cell lines, CellTiter-Glo viability, 72 h; series mostly up to 46 µM. The gist of the method:
as §2

Another assay concerns WaGa. Described as above. The settings on record: MCC and control cell lines, CellTiter-Glo viability, 72 h; series mostly up to 46 µM. In short, it runs like this: as §2
For the next assay, the system named is KB-3-1. As to the kind of experiment: Cytotoxic Profiling of Annotated Libraries Using Quantitative High-Throughput Screening (AID 1296008). Further: nearly all actives have a fitted effect of over 60% in size. Further: potency means the concentration at half of the fitted maximal effect. The settings on record: Five cell lines viability, CellTiter-Glo ATP luminescence, 48-72 h; max response: hits give low values. In short, it runs like this: as §1
Another assay concerns MKL-2. As to the kind of experiment: qHTS assay to identify novel small-molecules to repurpose for Merkel cell carcinoma treatment (AID 1296009). Further: nearly all actives have a fitted effect of over 60% in size. Further: potency means the concentration at half of the fitted maximal effect. The conditions noted are these: MCC and control cell lines, CellTiter-Glo viability, 72 h; series mostly up to 46 µM. The gist of the method:
as §2

In assay [3] the test system is HACAT. The description is as above. The settings on record: MCC and control cell lines, CellTiter-Glo viability, 72 h; at 44.8 µM (top of the series) unless noted. In short, it runs like this: as §2
The next assay concerns C33A. Briefly: Primary qHTS to identify gynecologic anti-cancer compounds using libraries of approved drugs and bioactive compounds (AID 1345084). Further: nearly all actives have a fitted effect of over 55% in size. The settings on record: Gynecologic cancer cell panel viability, ATPlite luminescence, 48 h; series mostly up to 57.5 µM. The gist of the method: (§3)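 48 h compound exposure at 37 C, 5% CO2; five-point qHTS. ATPlite luminescence readout of cell ATP.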

Another assay relates to CASKI. The description is as above. The settings on record: Gynecologic cancer cell panel viability, ATPlite luminescence, 48 h; series mostly up to 57.5 µM. The gist of the method:
as §3

Assay [4] relates to NIH3T3. As to the kind of experiment: qHTS assay to identify novel small-molecules to repurpose for Merkel cell carcinoma treatment (AID 1296009). Further: nearly all actives have a fitted effect of over 60% in size. Further: potency means the concentration at half of the fitted maximal effect. The settings on record: MCC and control cell lines, CellTiter-Glo viability, 72 h; at 44.8 µM (top of the series) unless noted. The gist of the method:
as §2

Several values for one entry are separate records, joined by “and”; a condition that tells them apart may be missing. Equal values may be shown once. Results filed as inconclusive are left out. More than one record can exist for a structure, and the calls need not agree. Values without a mark were called inactive. Activity calls are given as the source filed them. The call rests on the fitted dose curve; in most records, active means well fitted curve in the direction sought with a large enough effect; inconclusive means small, poorly fitted or top-dose-only effect, or another doubt; inactive means no such curve, though single readings can be large; an effect the other way counts as inactive or inconclusive.
On the % scale 0 is the no-effect control and ±100 the full control effect.

In the case of `COc1cccc2c1CCCC2CCCN1CCN(C2CCCCC2)CC1` (configuration not stated), the Potency with HEK293 is 14.8 µM (active). Further, the max response in the assay on HaCat [1] is -16.8%. Moreover, the Potency entry in the assay with MCC-13, in the assay on MCC-26 and in the assay on MKL-1 was “inactive” each time.
Turning to `N#CC(=C(N)Sc1ccccc1N)C(C#N)=C(N)Sc1ccccc1N`, the max response in the assay on CRL-7250 was -7.68%; with NIH3T3 [2], -4.19%. Besides, the Potency entry with MCC-13, in the assay on MCC-26, in the assay on MKL-1 and in the assay with WaGa was “inactive” in each case. The Potency in the assay with UISO was 1.05 µM (active).
For the molecule `O=C1NC(=O)C(=Cc2ccc3nccnc3c2)S1`, the max response in the assay on HEK293 was -10.3%; in the assay with HaCat [1], -12.7%; in the assay on KB-3-1 it was -0.874%; in the assay on NIH3T3 [2] it was -9.21%. Besides, the Potency result in the assay on MCC-13, with MCC-26, in the assay on MKL-1, in the assay with MKL-2 and with UISO was “inactive” in each case.
Turning to `CNC1CCC(N(Cc2cccc(-c3ccncc3)c2)C(=O)c2sc3c(F)ccc(F)c3c2Cl)CC1` (configuration not stated), the Potency with HEK293 is 13.2 µM (active) and 13 µM (active). Moreover, the result in the assay with HaCat [1] and in the assay with HACAT [3] was inactive. Besides, the Potency entry in the assay with MCC-13, in the assay with MCC-26, in the assay on WaGa, in the assay with C33A and in the assay with CASKI was “inactive” throughout.
Take `CCCCCNC(=O)N1CCC(CN(Cc2ccc(Cl)cc2)Cc2ccc([N+](=O)[O-])s2)C1` (configuration not stated): the max response with CRL-7250 was -21%; in the assay on HaCat [1] it was 2.36%; in the assay with NIH3T3 [2] it was -17.3%. Also, the Potency result in the assay on MCC-13, with MCC-26, in the assay on MKL-1, with UISO and in the assay with WaGa was “inactive” in each case.
In the case of `CN[C@@H](C)C(=O)N[C@H]1CN(C(=O)CC(C)C)CC[C@H]2CC[C@@H](C(=O)NC(c3ccccc3)c3ccccc3)N2C1=O`, the max response is -1.1% in the assay on HEK293; 2.72% and 0.688% with KB-3-1; -2.17% and -4.72% with NIH3T3 [2]. For the same molecule, the Potency in the assay with HaCat [1] was 16.6 µM (active) and 23.1 µM (active). In addition, the Potency entry in the assay on MCC-13, in the assay with MCC-26, with MKL-2 and with C33A was “inactive” in each case.
In the case of `CC(=O)OC1C(C)OC(Oc2c(-c3ccc(O)cc3)oc3cc(O)cc(O)c3c2=O)C(O)C1OC(C)=O` (configuration not stated), the max response in the assay with CRL-7250 was -21.1%; in the assay on KB-3-1, 7.1%. Further, the Potency entry in the assay on MCC-13, in the assay with MCC-26 and with UISO was “inactive” in each case.
In the case of `O=C(O)c1ccc(-c2cc3cccnc3c(-c3ccc4nonc4c3)n2)cc1`, the Potency with HEK293 is 14.8 µM (active). The result in the assay with HaCat [1] and in the assay with HACAT [3] was inactive. In addition, the Potency result with MCC-13 was “inactive”.
Regarding `O=c1cc(-c2ccccc2)oc2cc(O)c(O)c(O)c12`, the max response in the assay with HEK293 was -21.5%; in the assay with HaCat [1] it was 1.36%; with KB-3-1 it was -0.922%; in the assay on NIH3T3 [2], -19.1%. The Potency result in the assay on MCC-13, in the assay on MCC-26, with MKL-1 and in the assay on UISO was “inactive” in each case.
Consider `NC(=O)c1cnc(-c2ccc(C3(N)CCC3)cc2)c(-c2ccccc2)c1`, for which the Potency in the assay on HEK293 is 23.5 µM (active) and 18.4 µM (active). The max response is -22.7% in the assay on HaCat [1] and -11.5% in the assay with KB-3-1. Besides, the Potency result in the assay with MCC-13, with MCC-26, with MKL-1, in the assay with MKL-2, with UISO and in the assay with WaGa was “inactive” each time.
Consider `Cc1cc(OCCCc2c(C(=O)O)n(Cc3cccnc3)c3c(-c4c(COc5ccc(N6CCN([S+](C)(=O)[O-])CC6)cc5)nn(C)c4C)cccc23)cc(C)c1Cl`, for which the results for the max response with CRL-7250, with HaCat [1] and in the assay with NIH3T3 [2] were -16.6%, -19.1% and -3.92%, respectively. Besides, the Potency result with MCC-13, in the assay with MCC-26, with MKL-1, in the assay with MKL-2, with UISO and in the assay on WaGa was “inactive” each time.
`COc1cc2ncnc(Nc3ccc(F)c(Cl)c3)c2cc1OCCCN1CCOCC1`: the Potency was 7.62 µM (active) and 16.8 µM (active) in the assay with HEK293; 531 nM (active) and 2.06 µM (active) with HaCat [1]; 13.3 µM (active) with MKL-2; 26.6 µM (active) with UISO. Besides, the max response is -57.3% with HaCat [1]; -3.97% and -1.38% and 3.83% in the assay on KB-3-1; -12.1% and -4.13% in the assay on NIH3T3 [2]. Besides, the Potency entry in the assay on MCC-26, with C33A and with CASKI was “inactive” throughout.
Regarding `Cc1ccc(C(C)(O)c2nc3ccccc3s2)c(C)c1` (configuration not stated), the max response in the assay on CRL-7250 was 0.7%; in the assay with KB-3-1, 4.83%. Further, the Potency entry in the assay on MCC-13 and in the assay on MCC-26 was “inactive” throughout. The Potency is 16.6 µM (active) with MKL-1 and 7.43 µM (active) in the assay on WaGa.
Take `CC=CCC=CCCC(=O)[C@H]1O[C@@H]1C(N)=O`: the molecule was called inactive in the assay with CRL-7250, with HaCat [1] and in the assay on HACAT [3]. Further, the max response in the assay on NIH3T3 [2] was 1.26%. In addition, the Potency entry with MCC-13, in the assay on MCC-26, in the assay with UISO and in the assay on WaGa was “inactive” each time.
Turning to `Cc1ccc([C@@H]2O[C@H](CO)[C@@H](O)[C@H](O)[C@@H]2O)cc1Cc1ccc(-c2ccc(F)cc2)s1`, the Potency in the assay with HEK293 was 14.8 µM (active). For the same molecule, the molecule was called inactive with HaCat [1], in the assay on KB-3-1, in the assay with NIH3T3 [2], in the assay on HACAT [3] and with NIH3T3 [4]. Besides, the Potency entry with MCC-13, with MCC-26, with MKL-1, with MKL-2, with UISO and in the assay with WaGa was “inactive” each time.
In the case of `O=C(Nc1ccccc1Br)N[C@@H]1CCN(c2ccc(C(F)(F)F)cn2)C1`, the max response with CRL-7250 was -5.42%; in the assay with HaCat [1], 4.65%. For the same molecule, the Potency entry with MCC-13, in the assay on MCC-26, with MKL-1, in the assay on MKL-2, in the assay on UISO and in the assay on WaGa was “inactive” in each case.
As for `CC[C@]1(O)C[C@@H]2CN(CCc3c([nH]c4ccccc34)[C@@](C(=O)OC)(c3cc4c(cc3OC)N(C=O)[C@@H]3C45CCN4CC=C[C@](CC)([C@H]45)[C@@H](OC(C)=O)[C@]3(O)C(=O)OC)C2)C1` (some centres not stated), the max response in the assay on CRL-7250 was -20.2%; with NIH3T3 [2], -0.0535%. Moreover, the Potency result with MCC-13, with MCC-26 and with MKL-1 was “inactive” throughout.
Regarding `O=C1NC(=O)C(=Cc2cccc(C(F)(F)F)c2)S1`, the outcome with CRL-7250 was inactive. The max response with HaCat [1] was -6.56%; in the assay on NIH3T3 [2] it was -7.62%. Further, the Potency result in the assay with MCC-13, in the assay on MCC-26, with MKL-1, in the assay on MKL-2 and in the assay with WaGa was “inactive” throughout.
